This is a sample that favours compounds with a hit; in the whole collection about 2.3% have one here.
CHRM1 PAM: human M1 muscarinic receptor positive allosteric modulators, primary screen, CHO-K1 cells, Fluo-8 calcium fluorescence, 1536-well; AID 588819, 2011; CHO-K1 hM1, ACh EC20; 0% = ACh EC20, 100% = maximal ACh; 360,000 tested, 0.088% active; activation, % at 3 µM; Muscarinic acetylcholine receptor M1 (Homo sapiens), P11229; in the data active means activation above about 19%, passing the limit was not always enough
Target sequence (P11229 whole entry, looked up): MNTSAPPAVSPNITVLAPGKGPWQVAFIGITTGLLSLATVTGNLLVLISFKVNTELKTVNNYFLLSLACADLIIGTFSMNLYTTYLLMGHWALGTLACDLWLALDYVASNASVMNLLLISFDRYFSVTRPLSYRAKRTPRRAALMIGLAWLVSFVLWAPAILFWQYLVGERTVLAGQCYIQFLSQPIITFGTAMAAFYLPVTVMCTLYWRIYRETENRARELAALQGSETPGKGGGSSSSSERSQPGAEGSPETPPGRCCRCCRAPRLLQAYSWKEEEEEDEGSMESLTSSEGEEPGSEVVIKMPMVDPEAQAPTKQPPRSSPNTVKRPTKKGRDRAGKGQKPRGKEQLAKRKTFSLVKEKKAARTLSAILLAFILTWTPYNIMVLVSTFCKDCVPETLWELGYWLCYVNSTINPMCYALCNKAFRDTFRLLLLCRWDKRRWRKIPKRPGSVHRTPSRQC
M1 PAM parental: nonselective calcium activators in parental CHO-K1 cells, primary screen, counter-screen for M1 PAM project, cell-based, Fluo-8 calcium fluorescence, full deck, 1536-well; ATP EC20; 0% at ATP EC20, 100% at ATP max; activation, % at 3 µM; 360,000 tested, 0.02% active;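 active means activation above the run cutoff, the mean activation of all test compounds plus 3 SD, cut at about 40% in these data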;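 further: peak over basal fluorescence ratio in a 140 s read after ATP addition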
CHO-K1 Ca antag: M1 antagonist counterscreen hit in parental CHO-K1 cells; ATP-induced calcium, Fluo-8 fluorescence; inhibition, % at 3 µM; 360,000 tested, 0.6% active;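 active means inhibition above a per-plate cutoff, the plate's mean sample inhibition plus 3 SD, cut at about 24% in these data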
CHRM1 antagonist: human M1 muscarinic receptor antagonists, primary screen, CHO-K1 cells, Fluo-8 calcium fluorescence, 1536-well. Muscarinic acetylcholine receptor M1 (Homo sapiens), P11229. CHO-K1 hM1, ACh EC80 antagonist. inhibition, % at 3 µM. 360,000 tested, 1.3% active. AID 588852, 2011;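 active means percent inhibition above its own plate's cutoff, namely the mean of that plate's compound wells plus 3 SD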;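 further: peak over basal fluorescence ratio during 140 s after agonist addition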
M1 ag parental: counter-screen for M1 agonists: effect in parental CHO-K1 cells; 360,000 tested, 0.48% active; AID 602248, 2012; Fluo-8 calcium fluorescence; scaled to maximal ATP response, vehicle zero; activation, % at 3 µM; in the data active means activation above about 15%;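 further: untransfected CHO-K1 host cells lacking M1 receptor as counterscreen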
M1 ag: human M1 muscarinic receptor agonists, primary screen, Fluo-8 calcium fluorescence, CHO-K1 cells, HTS; activation, % at 3 µM; 360,000 tested, 0.33% active; AID 588814, 2011; Muscarinic acetylcholine receptor M1 (Homo sapiens), P11229; CHO-K1 hM1, agonist mode; 0% DMSO, 100% acetylcholine EC100;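 active means activation above the run's mean compound activation plus 3 SD, cut at about 16% in these data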;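 further: peak over basal fluorescence ratio within a 140 s kinetic read after compound addition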
A number is an active result; . = inactive; / = not tested or not shown.

SMILES	CHRM1 PAM	M1 PAM parental	CHO-K1 Ca antag	CHRM1 antagonist	M1 ag parental	M1 ag
CCCN(C(=O)CSCc1ccccc1C)c1c(N)n(Cc2ccccc2)c(=O)[nH]c1=O	25.9	.	.	.	.	.
COc1ccc(C2c3cc(OC)c(OC)cc3CC3C(=O)OCC32)cc1OC (stereo unspecified)	.	.	.	.	.	.
Cc1c(N2C(=O)c3ccc4c5c(ccc(c35)C2=O)CC4)c(=O)n(-c2ccccc2)n1C	.	.	.	.	.	.
Cc1c(C(=O)N2CCN(c3ccccc3)CC2)oc2c(Cl)cccc12	.	.	.	.	.	.
COc1ccc(CN2CCN(Cc3cccc(Oc4ccccc4)c3)CC2)c(OC)c1OC	.	.	.	44	.	.
OCC1(CCc2ccccc2)CCN(C/C=C/c2ccccc2)CC1	.	.	.	.	21	.
CC(C)=N/N=C(/c1ccc([N+](=O)[O-])cc1)C12CN3CN(CN(C3)C1)C2	.	.	.	.	.	50
CC(C)C(N)c1csc(Nc2ccc(S(C)(=O)=O)cc2)n1 (stereo unspecified)	.	.	.	.	.	.
Cc1sc2ncnc(N3CCN(S(=O)(=O)c4ccc(C(C)(C)C)cc4)CC3)c2c1C	.	.	.	.	.	.
COc1ccc(N(C)S(=O)(=O)c2cccc(C(=O)OCC(=O)Nc3cc(C)ccc3OC)c2)cc1	.	.	.	36	.	.
CCOC(=O)C1=CCN(S(=O)(=O)c2ccc(C)cc2)C1c1cccc(Cl)c1 (stereo unspecified)	.	.	29.4	.	.	.
O=C(O)c1[nH]c(-c2ccccc2)c2c1C(=O)N(C1CC1)C2=O	.	.	.	.	.	.
C[C@H]1CN([C@@H](C)CO)C(=O)CCCn2cc(nn2)CO[C@@H]1CN(C)S(=O)(=O)c1ccc(Oc2ccccc2)cc1	.	.	.	.	.	.
CCOC(=O)C1CCN(C(=O)COC(=O)/C=C/c2cccc(OC)c2OC)CC1	.	.	.	.	.	19
COC(=O)c1ccc(C[n+]2ccccc2)cc1	.	.	24	.	.	.
Cc1cc(-c2ccc(C)c(S(=O)(=O)NCC3CCN(Cc4cccc(F)c4)CC3)c2)on1	.	.	.	.	.	.
O=S(=O)(Nc1ccc(F)cc1)c1ccc(S(=O)(=O)N2CCOCC2)cc1	.	.	.	.	34.0	23.9
COc1ccc(CNc2ncnc3sccc23)cc1	.	.	.	31	.	.
CCCNC(=O)C1(C)CCN(C(=O)c2cccnc2Oc2ccccc2)C1 (stereo unspecified)	.	.	.	.	.	.
CCOc1ccccc1N1CCN(CC(O)COC2CCCc3ccccc32)CC1 (stereo unspecified)	.	.	.	47.5	.	.
O=C(Cn1cc(Cl)ccc1=O)c1ccc(Cl)cc1	.	.	24	.	.	.
O=C(C[n+]1cccc(Br)c1)c1ccc(-c2ccccc2)cc1	.	.	.	38	.	.
O=C(Oc1ccc(-c2nnco2)cc1)c1cc(S(=O)(=O)N2CCOCC2)ccc1F	.	.	.	.	.	.
CCCNC(=O)C1(C)CCN(C(=O)Cc2ccc(OC)c(OC)c2)C1 (stereo unspecified)	.	.	.	.	.	.
CCN1/C(=C/C=C/c2sc3ccccc3[n+]2CC)Sc2ccccc21	.	.	.	.	.	.
SMILES	CHRM1 PAM	M1 PAM parental	CHO-K1 Ca antag	CHRM1 antagonist	M1 ag parental	M1 ag
O=c1oc2cc(O)ccc2cc1-c1nc2ccccc2o1	.	.	.	.	31	54
COc1ccc(N2CCN(C(=O)C(=O)c3cn(CC(=O)N4CCCC4)c4ccccc34)CC2)cc1	.	.	.	.	.	.
CC(=O)Nc1ccc2c(c1)CN(c1cc(C)ccc1C)CO2	.	.	25	.	.	.
Brc1ccc2nc(C3CCCCC3)c(CC3CCCCC3)n2c1	.	.	.	.	.	.
COC(=O)C1CCN(C(=O)CN(C)Cc2ccc(C(C)(C)C)cc2)CC1	.	.	.	34	.	.
CC(=O)Nc1cc(-c2cccc(CO)c2)cn2c(-c3ccc(F)cc3)cnc12	.	.	.	.	.	.
C[N+]1(CCCCSc2ccc(O)cc2)CCCCC1	.	.	.	.	.	.
COc1cccc(CC(NC(C)=O)C(=O)NC2CCN(C(=O)c3ccc(Cl)cc3)CC2)c1OC (stereo unspecified)	30	.	.	.	.	.
CCOC(=O)c1cc(=O)c2ccc(OCC(=O)Nc3ccc(F)cc3)cc2o1	.	.	.	.	25	.
COc1ccccc1C(CNC(=O)c1cccc(S(=O)(=O)NCc2ccccc2)c1)N(C)C (stereo unspecified)	.	.	.	49.9	.	.
COC(=O)CC1OCC=C2CN3CCC45C6=CC(=O)C(=O)C([N+](=O)[O-])=C6NC4C1C2CC35 (stereo unspecified)	.	.	.	.	.	.
Nc1nc(N)c(N=O)c(Nc2cccc(Cl)c2)n1	/	.	.	/	.	/
Cc1oc(-c2ccccc2F)nc1CS(=O)(=O)CC(=O)NC1CCCC1	.	.	.	33.2	.	.
Cn1c2ccccc2c2cc(C(=O)N3CCN(CCO)CC3)sc21	.	.	24	.	.	.
Cc1cc(-c2ccc(C)c(S(=O)(=O)NCC3CCN(Cc4ccccc4F)CC3)c2)on1	.	.	.	55.1	.	.
Cc1oc(-c2ccc(Cl)cc2)nc1CS(=O)CC(=O)NCCN1CCCC1 (stereo unspecified)	.	.	25	.	.	.
CSc1nc(SCCN(C)C)c2c3c(sc2n1)COC(C)(C)C3	.	.	.	.	.	50.8
COc1ccc(S(=O)(=O)NCCSCc2ccco2)cc1	.	.	27.7	.	.	.
Cc1sc(NC(=O)C2CCCO2)c(C(N)=O)c1C (stereo unspecified)	.	.	.	.	.	.
c1cnc2ncc3sccc3c2c1	.	.	.	.	19	.
C=CCn1c(SCC(=O)Nc2nc(C)cs2)nnc1C(C)NC(=O)c1ccccc1Cl (stereo unspecified)	.	.	.	47	.	.
COc1cc(C(=O)Nc2ccc(-n3cnnn3)c(C)c2)cc(OC)c1OC	.	.	24	.	.	.
Cc1nc(C(F)(F)F)ccc1C(=O)N1CCC1(C)C(=O)NS(=O)(=O)c1ccc2ccccc2c1 (stereo unspecified)	.	.	.	.	.	.

Screening data deposited in PubChem BioAssay by The Scripps Research Institute Molecular Screening Center.
